Data published in the supplement of paper PMC6522484.
± gives the standard deviation of the averaged measurements.

What was measured:
DLD1 [1] = experiment: cell viability (CellTiter-Glo) relative to plate median (fraction of plate median); higher = more viable cells; conditions: 5 µM; treatment time 24 h; reporter: 7TFP
Outline: (§1)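 Each entry is a luminescence signal normalised to the plate median, averaged over independent replicates. The replicate count was two, and the cells were colorectal cancer lines with stable lentiviral TCF/Wnt firefly luciferase reporters exposed to library compounds at a final 5 µM for 24 h. Firefly luciferase and CellTiterGlo were measured on parallel plates.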

HCT116 = experiment: as above; conditions: 5 µM; treatment time 24 h; reporter: TCF4/Wnt
Outline: as §1

SW480 [2] = experiment: as above; conditions: 5 µM; treatment time 24 h; reporter: 7TFP
Outline: as §1

DLD1 [3] = experiment: TCF/Wnt firefly luciferase reporter signal relative to plate median (fraction of plate median); higher = higher Wnt reporter signal; conditions: 5 µM; treatment time 24 h; reporter: 7TFP
Outline: as §1

SW480 [4] = experiment: as above; conditions: 5 µM; treatment time 24 h; reporter: 7TFP
Outline: as §1

SMILES | cell viability (DLD1 [1]) | cell viability (HCT116) | cell viability (SW480 [2]) | TCF/Wnt firefly luciferase reporter signal (DLD1 [3]) | TCF/Wnt firefly luciferase reporter signal (SW480 [4])
COc1ccc2c(c1)OCC(Cc1ccc(OC)c(OC(C)=O)c1)C2=O (stereo not given) | 1.025 ± 0.0071 | 0.919 ± 0.059 | 1.03 | 0.969 ± 0.12 | 0.858 ± 0.18
CN1CCC(=C2c3ccccc3CC(=O)c3sccc32)CC1 | 0.988 ± 0.046 | 1.04 ± 0.083 | 0.988 ± 0.017 | 0.956 ± 0.021 | 0.934 ± 0.042
O=C(CCc1ccc(O)cc1)c1c(O)cc(O)cc1O | 0.974 ± 0.093 | 0.88 ± 0.047 | 0.933 ± 0.0042 | 0.75 ± 0.047 | 0.858 ± 0.037
COc1ccc([C@H]2Oc3cc(OC)cc(OC)c3C[C@H]2O)cc1 | 1 ± 0.029 | 0.941 ± 0.098 | 0.9645 ± 0.005 | 0.923 ± 0.046 | 1.03 ± 0.052
C[C@]12C=CC(=O)C=C1CC[C@@H]1[C@@H]2C(=O)C[C@@]2(C)[C@H]1CC[C@]2(O)C(=O)CO | 1 ± 0.085 | 1.125 ± 0.0071 | 1.07 ± 0.057 | 1.035 ± 0.0071 | 0.91 ± 0.17
N=C(N)NC(=N)Nc1ccccc1 | 0.96 ± 0.014 | 0.969 ± 0.034 | 0.958 ± 0.021 | 0.946 ± 0.052 | 0.99 ± 0.015
Nc1cc(C(Cl)=C(Cl)Cl)c(S(N)(=O)=O)cc1S(N)(=O)=O | 0.9995 ± 0.00071 | 1.125 ± 0.0071 | 1.03 ± 0.014 | 1.17 ± 0.11 | 1.1 ± 0.078
CC(C)NCC(O)c1ccc(O)c(O)c1 (stereo not given) | 0.963 ± 0.11 | 1.04 ± 0.074 | 0.999 ± 0.016 | 1.02 ± 0.08 | 1.1 ± 0.042
CCN1CCN(C(=O)N[C@@H](C(=O)N[C@@H]2C(=O)N3[C@@H]2SC(C)(C)[C@@H]3C(=O)O)c2ccccc2)C(=O)C1=O | 0.994 ± 0.0085 | 0.993 ± 0.039 | 1.02 ± 0.039 | 1.05 ± 0.014 | 1.03 ± 0.086
CCCOc1ccc(C(=O)OCCN(CC)CC)cc1N | 0.9545 ± 0.0064 | 0.994 ± 0.051 | 0.95 ± 0.038 | 0.97 ± 0.057 | 1.095 ± 0.0071
CC1(O)CC2C(CC1O)C2(C)C (stereo not given) | 0.946 ± 0.051 | 0.998 ± 0.06 | 0.953 ± 0.011 | 0.91 ± 0.12 | 0.848 ± 0.16
COc1cc(OC)c2c(=O)c(-c3ccc4c(c3)OCO4)coc2c1 | 0.9395 ± 0.00071 | 1 ± 0.16 | 0.9755 ± 0.005 | 1.02 ± 0.066 | 1.02 ± 0.028
Nc1ccc(S(=O)(=O)O)cc1.Nc1ccc(S(=O)(=O)O)cc1.[Zn] | 1.08 ± 0.18 | 1.01 ± 0.049 | 1.105 ± 0.0071 | 1.03 ± 0.12 | 1.015 ± 0.0071
O=C(O)c1nc2cc(Cl)c(Cl)cc2nc1O | 0.95 ± 0.16 | 0.957 ± 0.046 | 1.03 ± 0.028 | 0.831 ± 0.0014 | 0.951 ± 0.098
C[C@@H]1[C@H](O)[C@@H](C)/C=C/C=C/C=C/C=C/C=C/C=C/C=C/[C@H](O[C@@H]2O[C@H](C)[C@@H](O)[C@H](N)[C@@H]2O)C[C@@H]2O[C@](O)(C[C@@H](O)C[C@@H](O)[C@H](O)CC[C@@H](O)C[C@@H](O)CC(=O)O[C@H]1C)C[C@H](O)[C@H]2C(=O)O | 1.04 ± 0.076 | 1 ± 0.096 | 1.02 ± 0.089 | 1.06 ± 0.14 | 1.01 ± 0.018
OCCOCCN1CCN(C(c2ccccc2)c2ccc(Cl)cc2)CC1 (stereo not given) | 0.978 ± 0.045 | 1.07 ± 0.014 | 1.01 ± 0.026 | 1.03 ± 0.021 | 1.075 ± 0.0071
COc1ccc(C(C)=O)c(OC)c1 | 0.971 ± 0.056 | 0.963 ± 0.15 | 0.9765 ± 0.00071 | 0.864 ± 0.044 | 1.03 ± 0.16
CO/N=C1\C[C@]2(C[C@@H]3C[C@@H](C/C=C(\C)C[C@@H](C)/C=C/C=C4\CO[C@@H]5[C@H](O)C(C)=C[C@@H](C(=O)O3)[C@]45O)O2)O[C@H](/C(C)=C/C(C)C)[C@H]1C | 0.891 ± 0.0092 | 0.921 ± 0.019 | 0.896 ± 0.042 | 0.939 ± 0.24 | 0.932 ± 0.11
COc1c(Cl)ccc(Cl)c1C(=O)O | 1.01 ± 0.039 | 1.11 ± 0.16 | 0.99 ± 0.057 | 1 ± 0.15 | 0.874 ± 0.0057
CC[C@H]1OC(=O)[C@H](C)[C@@H](O[C@H]2C[C@@](C)(OC)[C@@H](O)[C@H](C)O2)[C@H](C)[C@@H](O[C@@H]2O[C@H](C)C[C@H](N(C)C)[C@H]2O)[C@](C)(OC)C[C@@H](C)C(=O)[C@H](C)[C@@H](O)[C@]1(C)O | 0.858 ± 0.099 | 0.931 ± 0.0071 | 1.05 ± 0.042 | 0.996 ± 0.021 | 1.125 ± 0.0071
Cc1c(Cl)cccc1Nc1ccccc1C(=O)O | 0.981 ± 0.041 | 1.04 ± 0.014 | 0.914 ± 0.039 | 0.979 ± 0.12 | 0.862 ± 0.022
C[C@@H]1C[C@H]2[C@@H]3C[C@H](F)C4=CC(=O)C=C[C@]4(C)[C@@]3(F)[C@@H](O)C[C@]2(C)[C@@]1(O)C(=O)CO | 1.05 ± 0.057 | 0.889 ± 0.02 | 1.03 ± 0.028 | 1.02 ± 0.14 | 0.986 ± 0.076
CN(C/C=C/C#CC(C)(C)C)Cc1cccc2ccccc12 | 1.04 ± 0.18 | 1.04 ± 0.014 | 1.03 ± 0.035 | 1.21 ± 0.042 | 1.07 ± 0.2
CC(=O)NCCc1ccc(O)cc1 [N-Acetyl-tyramine] | 0.951 ± 0.017 | 0.985 ± 0.092 | 0.991 ± 0.0071 | 1.13 ± 0.042 | 1.05 ± 0.035
O=C(O)COCCN1CCN(C(c2ccccc2)c2ccc(Cl)cc2)CC1 (stereo not given) | 0.94 ± 0.054 | 0.896 ± 0.05 | 0.955 ± 0.024 | 1.04 ± 0.035 | 0.915 ± 0.033
COc1ccc(-c2coc3cc(O)ccc3c2=O)c(OC)c1O | 1.01 ± 0.021 | 1.03 ± 0.063 | 0.966 ± 0.076 | 0.852 ± 0.047 | 0.975 ± 0.025
CN(C(=O)C(Cl)Cl)c1ccc(OC(=O)c2ccco2)cc1 | 0.95 ± 0.0014 | 0.879 ± 0.2 | 1.03 ± 0.021 | 0.833 ± 0.14 | 0.934 ± 0.043
O=C1c2c(O)cccc2Cc2cccc(O)c21 | 0.945 ± 0.025 | 1.02 ± 0.074 | 1.08 ± 0.05 | 0.988 ± 0.031 | 0.933 ± 0.017
